This is an account of results in PubChem BioAssay (EPA / NIEHS).

Usually AC50 stands for the concentration giving half of the maximal activity seen.

Records with an inconclusive call do not appear. More than one record can exist for a structure, and the calls need not agree. The source made the active and inactive calls. How the source made its calls, unless noted: active means hit-call score of the fitted dose curve at least 0.9, where 1 is the maximum; inactive means score below 0.9.

Read-out in assay [1]: Tumor necrosis factor (Homo sapiens) (UniProt P01375)
The experiment in a line: BSK_BT_xTNFa: BioMAP Diversity Plus: BT Assay for Tumor necrosis factor alpha (TNF-alpha) Biomarker Activity (AID 2284230). The conditions noted are these: primary human B cells with PBMC. The gist of the method:
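B cells with PBMC in co-culture, dosed and sampled at 24 h; secreted TNF-alpha measured by Luminex xMAP bead assay. Activity fitted in the gain direction against DMSO as negative control and baseline.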

Read-out in assay [2]: Vascular cell adhesion molecule 1 (VCAM1), VCAM1 (gene 7412)
The experiment in a line: BSK_MyoF_VCAM1: BioMAP Diversity Plus: MyoF Assay for Vascular cell adhesion molecule 1 (VCAM1) Biomarker Activity (AID 2284231). Particulars: primary human lung fibroblasts. The gist of the method: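 Primary human lung fibroblasts (BioMAP MyoF system) dosed with chemical, VCAM-1 measured by ELISA 24 hours later. Fitted in the positive direction against DMSO; parallel SRB staining assessed cytotoxicity.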

Read-out in assay [3]: Collagen I, COL1A1 (gene 1277)
Kind of assay: BSK_MyoF_CollagenI: BioMAP Diversity Plus: MyoF Assay for Collagen I Biomarker Activity (AID 2284238). Particulars: primary human lung fibroblasts. The gist of the method: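 Primary human lung fibroblasts (MyoF system) treated 24 h; Collagen I quantified by ELISA and fitted in positive direction against DMSO. Parallel SRB total-protein staining assessed overt cytotoxicity.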

Read-out in assay [4]: Collagen III, COL3A1 (gene 1281)
The experiment in a line: BSK_MyoF_CollagenIII: BioMAP Diversity Plus: MyoF Assay for Collagen III Biomarker Activity (AID 2284239). Particulars: primary human lung fibroblasts. The gist of the method: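 Primary human lung fibroblasts (BioMAP MyoF system) exposed 24 h. Collagen III measured by ELISA; positive-direction fit relative to DMSO.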

Assay [5] is described as follows: CCTE_Mundy_HCI_hNP1_CellTiter: CCTE's Cell Titer-Glo 2 Assay in human neuroprogenitor cells for Viability, Mundy Lab (AID 2284241; active means hit-call score of the fitted dose curve at least 0.9, where 1 is the maximum). The essentials:
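Human neural progenitor cells (hNP1, WA09-derived) were plated on poly-L-ornithine/laminin and grown 40 to 44 hours at 37 °C, 5% CO2 before chemical addition. Twenty-four hours later, ATP was measured by CellTiter-Glo luminescence; loss of signal versus DMSO indicates reduced viability.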
In general terms: ATP-based viability assays read luminescence as a measure of living cells.

Read-out in assay [6]: Interleukin 17F (IL17F), IL17F (gene 112744)
Kind of assay: BSK_BT_xIL17F: BioMAP Diversity Plus: BT Assay for Interleukin 17F (IL17F) Biomarker Activity (AID 2284243). The conditions noted are these: primary human B cells with PBMC. The essentials:
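Human PBMC co-cultured with B cells, compound exposure 24 h; secreted IL-17F quantified by Luminex xMAP, referenced to DMSO control. PBMC viability measured in parallel by Alamar Blue reduction.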

Read-out in assay [7]: Actin alpha 1 (ACTA1), ACTA1 (gene 58)
Kind of assay: BSK_MyoF_ACTA1: BioMAP Diversity Plus: MyoF Assay for Actin alpha 1 (ACTA1) Biomarker Activity (AID 2284244). The conditions noted are these: primary human lung fibroblasts. The gist of the method: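 ELISA read-out of a-SMA in primary human lung fibroblast cultures, 24 h post-dosing. Activity scored in the positive direction versus DMSO baseline.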

Read-out in assay [8]: Interleukin 2 (IL2), IL2 (gene 3558)
Kind of assay: BSK_BT_xIL2: BioMAP Diversity Plus: BT Assay for Interleukin 2 (IL2) Biomarker Activity (AID 2284245). The conditions noted are these: primary human B cells with PBMC. The essentials:
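Readout: supernatant IL-2 via Luminex xMAP after 24 h chemical dosing of a B cell/PBMC primary human co-culture. DMSO serves as negative control and baseline; increases in signal were fitted.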

Read-out in assay [9]: Basic fibroblast growth factor (bFGF), FGF2 (gene 2247)
Kind of assay: BSK_MyoF_bFGF: BioMAP Diversity Plus: MyoF Assay for Basic fibroblast growth factor (bFGF) Biomarker Activity (AID 2284246). The conditions noted are these: primary human lung fibroblasts. The gist of the method: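 Primary human lung fibroblast culture, 24 h compound exposure; ELISA read-out of bFGF. Positive-direction fit vs DMSO baseline. Cytotoxicity: SRB stain (0.1% SRB, 10% TCA fixation, 560 nm) in parallel wells.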

Read-out in assay [10]: Collagen IV, COL4A1 (gene 1282)
The experiment in a line: BSK_MyoF_CollagenIV: BioMAP Diversity Plus: MyoF Assay for Collagen IV Biomarker Activity (AID 2284247). Particulars: primary human lung fibroblasts. The gist of the method:
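ELISA read-out of Collagen IV in lung fibroblast cultures, 24 h post-dosing; gain of signal relative to DMSO vehicle baseline defines activity.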

Sequence of Tumor necrosis factor (Homo sapiens) (P01375 whole entry, looked up): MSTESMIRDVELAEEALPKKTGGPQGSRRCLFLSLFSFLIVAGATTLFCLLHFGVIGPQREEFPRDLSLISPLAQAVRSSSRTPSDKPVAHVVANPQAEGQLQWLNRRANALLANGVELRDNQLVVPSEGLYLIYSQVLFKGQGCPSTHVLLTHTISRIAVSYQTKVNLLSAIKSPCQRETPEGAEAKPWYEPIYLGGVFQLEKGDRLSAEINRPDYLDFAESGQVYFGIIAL

`OCCCCC(F)(F)C(F)(F)C(F)(F)C(F)(F)F`: the result in assay [1], in [2], in assay [3], in assay [4], in assay [5] and in [6] was inactive. For the same compound, the result in [7], in assay [8] and in [9] was inactive. In addition, the AC50 in assay [6] is 21.7 µM (active).
For the compound `NC(=O)C(F)(F)C(F)(F)C(F)(F)F`, the result in assay [1], in [2], in assay [3], in assay [4], in assay [6] and in [7] was inactive. In addition, the result in assay [8], in assay [9] and in assay [10] was inactive.
On to `O=S(=O)(O)CCC(F)(F)C(F)(F)C(F)(F)C(F)(F)F`, for which the outcome in assay [1], in assay [2], in assay [3], in assay [4], in assay [6] and in assay [7] was inactive. Moreover, the result in assay [8], in [9] and in assay [10] was inactive.
Turning to `CCOC(C=C(C)CCC=C(C)C)OCC`, the outcome in assay [1], in assay [6], in [8] and in assay [10] was inactive. Besides, the AC50 in [2] was 27 µM (active); in assay [3], 30 µM (active); in assay [4], 20 µM (active); in [7], 7.77 µM (active); in assay [9] it was 30.7 µM (active).
In the case of `Cc1cc(C)c(O)c(C(C)(C)C)c1`, the result in [1], in [6] and in [8] was inactive. Further, the AC50 is 34.2 µM (active) in assay [2]; 30.6 µM (active) in assay [3]; 30.5 µM (active) in assay [4]; 29.8 µM (active) in [7]; 36.8 µM (active) in assay [9]; 32.4 µM (active) in [10].
On to `C[C@]12CC[C@H]3C(=CCc4cc(O)ccc43)[C@@H]1CCC2=O`, for which the result in assay [1], in [2], in assay [3], in assay [4], in [7] and in assay [8] was inactive. Further, the result in assay [9] was inactive. In addition, in assay [6], the AC50 was 20 µM (active).
Consider `Cc1ccc(S(=O)(=O)C(I)I)cc1`, for which the AC50 in [1] is 4.64 µM (active); in [2], 7.94 µM (active); in [3] it was 8.3 µM (active); in [4] it was 10.5 µM (active); in [6], 2.77 µM (active); in assay [7] it was 7.35 µM (active). Further, the AC50 in [8] was 4.47 µM (active); in assay [9] it was 12.5 µM (active); in assay [10], 7.25 µM (active).
As to `Brc1nc2ccccc2s1`, the result in [1], in assay [2], in assay [3], in [4], in assay [6] and in [7] was inactive. In addition, the result in [9] and in [10] was inactive. Moreover, in assay [8], the AC50 was 0.431 µM (active).
Take `O=C(O)C(F)(F)OC(F)(F)C(F)(F)OC(F)(F)C(F)(F)OC(F)(F)F`: the outcome in assay [1], in assay [2], in assay [3], in [4], in assay [6] and in assay [7] was inactive. In addition, the result in [8] and in [9] was inactive.
For `CN(C(=O)C(F)(F)C(F)(F)C(F)(F)F)[Si](C)(C)C`, the outcome in assay [1], in assay [2], in assay [3], in assay [4], in assay [6] and in [7] was inactive. The outcome in [8] and in assay [9] was inactive.
As for `CC1=CC2C3C=CC(C3)C2C1C` (configuration not stated), the outcome in assay [1], in [2], in assay [3], in [4], in assay [6] and in assay [7] was inactive. For the same compound, the outcome in assay [8], in assay [9] and in [10] was inactive.
`FC(F)(F)C(F)(F)C(F)(F)CC1CO1` (configuration not stated): the outcome in [1], in assay [2], in assay [3], in [4], in assay [6] and in [7] was inactive. Also, the result in assay [8], in assay [9] and in assay [10] was inactive.
Turning to `Cc1cc(O)c(C(C)(C)C)cc1C(C)(C)C`, the AC50 is 33.3 µM (active) in assay [1]; 3.83 µM (active) in assay [2]; 4.19 µM (active) in assay [3]; 5.41 µM (active) in assay [4]; 27.3 µM (active) in assay [6]; 3.74 µM (active) in assay [7]. Besides, the AC50 in assay [8] is 31.2 µM (active); in assay [9], 5.37 µM (active).
As to `OC(O)C(F)(F)C(F)(F)F`, the result in assay [1], in [2], in [3], in assay [4], in assay [6] and in assay [7] was inactive. Further, the result in [8] and in assay [9] was inactive.
Take `O=C(c1ccccc1)c1ccc(O)cc1O`: the outcome in assay [1], in [2], in [3], in assay [4], in assay [6] and in assay [7] was inactive. Also, the outcome in assay [8] and in assay [9] was inactive.
As for `OCC(F)(F)C(F)(F)C(F)(F)CO`, the outcome in [1], in assay [2], in assay [3], in [4], in assay [6] and in assay [7] was inactive. The result in [8], in assay [9] and in assay [10] was inactive.
As for `NS(=O)(=O)C(F)(F)C(F)(F)C(F)(F)C(F)(F)C(F)(F)C(F)(F)F`, the result in assay [1], in [2], in assay [3], in [4], in assay [6] and in assay [7] was inactive. Moreover, the result in [8] and in [9] was inactive.
